Records with an inconclusive call do not appear. Entries that show only a call come without a potency. The source made the active and inactive calls. Calls follow the shape of the dose curve; as a rule, active = well fitted cell-killing curve with a large enough effect in the repeat runs; inconclusive = weak or mixed curves, or effect the other way; inactive = flat fitted curve, though single readings scatter.
Potency is read from the fitted curve at half-maximal effect.

The nature of the assay: Nuclear factor erythroid 2-related factor 2/antioxidant responsive element (Nrf2/ARE) small molecule agonists: qHTS cell viability counter screen in human keratinocytes (AID 1919968). Also: nearly all actives have a fitted effect of over 55% in size. The note with it: KeratinoSens HaCaT ARE cells viability, CellTiter-Fluor, 24 h; series mostly up to 92.4 µM. An excerpt: U.S. Tox21 Program National Center for Advancing Translational Sciences [NCATS] Division of Preclinical Innovation [DPI] U.S. Environmental Protection Agency [EPA] National Institutes of Environmental Health Sciences [NIEHS] National Toxicology Program [NTP] U.S. Food and Drug Administration [FDA] Tox21 Assay Overview: Oxidative stress has been implicated in the pathogenesis of a variety of diseases ranging from cancer to neurodegeneration. The antioxidant response element (ARE) signaling pathway plays an important role in the amelioration of oxidative stress. The KeratinoSens (Givaudan, Switzerland) is an in vitro test method which quantifies luciferase induction as a measure of activation of Keap1-Nrf2-antioxidationt/electrophile response element (ARE) dependant pathway in HaCaT human keratinocytes stably transfected with a selectable plasmid. The KeratinoSens assay is a cell-based assay with a reporter cell line to detect potential skin sensitizers by their ability to induce the Nrf2/ARE-response. The activation of the report gene under culture conditions can be detected by ONE-Glo Luciferase Assay System (Promega, Madison, WI). This cell line has been used to screen the Tox21 10K compound library to identify agonists that induce oxidative stress. The cytotoxicity of the Tox21 compound library against the KS-ARE cell line was tested in parallel by measuring the cell viability using CellTiter- Fluor assay system (Promega, Madison, WI) in the same wells.
Tox21 Assay Protocol Summary: HaCaT derived cell line KeratinoSens were dispensed at 1,500 cells/5uL/well in 1536-well white wall/solid bottom plates using a Multidrop Combi (ThermoFisher Scientific, Waltham, MA) dispenser. After the assay plates were incubated at 37 C/5% CO2 for 5 h, 23 nL of compounds dissolved in DMSO, positive controls or DMSO only was transferred to the assay plate by a pintool workstation (Kalypsys, San Diego, CA). The plates were incubated at 37 C/5% CO2 for 23 h, followed by addition of 1uL/well of CellTiter-Fluor reagent into the assay plates using a Flying Reagent Dispenser (Aurora Discovery, San Diego, CA) for cell viability readout that measures cytotoxicity. After 1 h incubation at 37 C/5% CO2 the fluorescence intensity was measured using a ViewLux (PerkinElmer, Shelton, CT) plate reader.
(In general: qHTS replaces the single test concentration by a dilution series.)
Take `Nc1c(CC(=O)O)cccc1C(=O)c1ccc(Br)cc1`: the Potency entry was “inactive”. Same read-out and setting: for `CC(C)(C)C(=O)OCOC(=O)[C@@H]1N2C(=O)[C@@H](NC(=O)[C@H](N)c3ccccc3)[C@H]2SC1(C)C` the value was “inactive”. Still for that read-out and setting: in the case of `c1ccc(CC2=NCCN2)cc1` it was “inactive”; in that of `CC(C)=CCC1=C(O)c2ccccc2C(=O)C1=O`, “inactive”.

`CSSc1ccoc1C`: the Potency result is “inactive”.

With `CCN1CC(CCN2CCOCC2)C(c2ccccc2)(c2ccccc2)C1=O` (stereo not given), the Potency result is “inactive”. Turning to `C=CC(OCC)OCC`, the Potency result was “inactive”. Take `CCOC(=O)Cn1c(=O)sc2cccc(Cl)c21`: the Potency result is “inactive”. The same measure, in the same setting: in the case of `CC(C)=CCC[C@H](C)CCO` it was “inactive”.

For the compound `COCCOCCOCCOC`, the Potency entry is “inactive”. `CC(C)=CCC/C(C)=C/CC/C(C)=C/C(=O)OCC(=O)[C@@]1(O)CC[C@H]2[C@@H]3CCC4=CC(=O)C=C[C@]4(C)[C@H]3[C@@H](O)C[C@@]21C`: the Potency is 6.68 µM (active).

`Cc1cccc2sc(N)nc12`: the Potency result was “inactive”.

Regarding `COc1ccc(CCC(=O)c2c(O)cc(O[C@@H]3O[C@H](CO)[C@@H](O)[C@H](O)[C@H]3O[C@@H]3O[C@@H](C)[C@H](O)[C@@H](O)[C@H]3O)cc2O)cc1O`, the Potency entry was “inactive”.

Regarding `Oc1ccccc1Cc1ccccc1O`, the Potency result was “inactive”. Take `CC(C)c1ccc(C(=O)N=C(N)N)cc1S(C)(=O)=O`: the Potency result is “inactive”. For the compound `OCCN1C[C@H](O)[C@@H](O)[C@H](O)[C@H]1CO`, the Potency result was “inactive”.

For the compound `CCOc1ccccc1O[C@H](c1ccccc1)[C@H]1CNCCO1`, the Potency entry was “inactive”. Same read-out and setting: for `CCC(C)(CCCC(C)C)OC(C)=O` (stereo not given) the value was “inactive”. As to `COC(=O)C1CC(=O)C(C(=O)OC)CC1=O` (stereo not given), the activity change, negative = cytotoxicity is 2.06% [at 8.39 µM] (inactive). In the case of `Cc1cc(C)n(CO)n1`, the Potency entry was “inactive”. Still for that read-out and setting: in the case of `O=C(C(Cl)Cl)N1CCOC12CCCCC2` it was “inactive”; in that of `C=Cc1ccccc1`, “inactive”; in that of `CCCN(CCC)c1c([N+](=O)[O-])cc(C(F)(F)F)c(N)c1[N+](=O)[O-]`, 24.3 µM (active). As to `CC(C)OC(=O)c1ccccc1`, the Potency result was “inactive”. Still for that read-out and setting: for `CC(=O)Nc1ccn(C2COC(COC(=O)c3ccccc3)O2)c(=O)n1` (stereo not given) the value was “inactive”; for `Nc1ncnc2c1ncn2[C@@H]1O[C@H](CO)[C@@H](O)[C@H]1O`, “inactive”. `O=C(O)c1cccc(N(Cc2cccnc2)c2ccc(OC(F)F)c(OC(F)F)c2)c1`: the Potency result was “inactive”.

On to `COc1cc(NS(=O)(=O)c2ccc(N)cc2)nc(OC)n1`, for which the Potency entry is “inactive”. Same read-out and setting: in the case of `ICCc1ccccc1` it was “inactive”. Same read-out and setting: for `CCCCCCCC/C=C\CCCCCCCCOCCO` the value was 22.4 µM (active).

Take `CCN1CCCC1CNC(=O)c1cc(S(N)(=O)=O)ccc1OC` (stereo not given): the Potency result is “inactive”.

`Nc1ccc2cc(S(=O)(=O)O)cc(O)c2c1`: the Potency result was “inactive”. As to `Cc1nc2n(c(=O)c1CCN1CCC(c3noc4cc(F)ccc34)CC1)CCCC2`, the Potency entry is “inactive”. For the compound `Cc1cccc(C)n1`, the Potency result is “inactive”. Regarding `O=C(/C=C/c1ccccc1)OC/C=C/c1ccccc1`, the Potency result is “inactive”. Regarding `COC(=O)C(C)(C)C`, the Potency result was “inactive”. As to `OCC(O)c1ccccc1` (stereo not given), the Potency entry was “inactive”.

For the compound `CCN(CC)CCNc1ccc(CNC=O)c2sc3ccc(OC)cc3c(=O)c12`, the Potency was 54.5 µM (active). Same read-out and setting: for `CC/C=C\CCCCO` the value was “inactive”. As for `C[C@@H]1C[C@H]2[C@@H]3CCC4=CC(=O)C=C[C@]4(C)[C@@]3(F)[C@@H](O)C[C@]2(C)[C@@]1(O)C(=O)COP(=O)(O)O`, the Potency entry was “inactive”.

Values taken from PubChem BioAssay (Tox21).
